Rows were chosen to be rich in hits. Some 1.7% of all compounds tested hit in one or more screens of this group.
PrPC surface inh = inhibitors of human cell surface prion protein PrPC, primary screen, cell-based, TR-FRET; inhibition, % at 13.8 µM; TR-FRET read-out; AID 720596, 2013; Major prion protein (Homo sapiens), P04156; 0.43% of 370,000 active; in the data active = inhibition above about 24%; also: 0% = median of the test wells and 100% = reference compound wells
PfHsp40 yeast = rescue of yeast from PfHsp40 toxicity, primary screen, S. cerevisiae, ATP luminescence. growth rescue, % at 12.5 µM. S. cerevisiae expressing PfHsp40, growth rescue. 0.68% of 340,000 active; in the data active = growth rescue above about 28%, passing the limit was not always enough;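 also: yeast W303a lacking pdr1 and pdr3 grown in galactose medium; growth measured after three days at 30 °C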
PrP UTR inh = inhibition of PrP 5' UTR reporter expression. cell-based PrP 5' UTR mRNA reporter, plate reader. inhibition, % (no concentration beside the values). 0.35% of 340,000 active; in the data active = inhibition above about 52%; also: 0 = median of the neutral control wells
PriA SSB inh = inhibitors of Klebsiella pneumoniae PriA binding to SSB C-terminal tail, primary screen, biochemical, AlphaScreen; PriA–SSB C-terminal tail interaction (Klebsiella pneumoniae); AlphaScreen SSBct-PriA binding, biotinylated peptide; inhibition, % at 33 µM; 0.6% of 430,000 active; AID 1272365, 2023; in the data active = inhibition mostly above about 37%, no sharp cut-off; inactive = mostly below about 20%;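 also: plate controls were negative control peptide for no effect and reference peptide for full effect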
BJeLR viability = MLPCN primary cell-based screen for lethality selective to Ras in HRASV12 cells. BJeLR (HRASV12) viability, CellTiter-Glo ATP luminescence, 48 h. inhibition, % (concentration not given with the values). 0.17% of 300,000 active. AID 1554, 2009; in the data active = inhibition above about 50%
Y pestis TopoI = Yersinia pestis topoisomerase I inhibitors, primary screen, biochemical, cleavage product accumulation, plate reader, single point; DNA topoisomerase I (Yersinia pestis CO92); activity, % at 10 µM; Y. pestis Topo-I cleavage product accumulation; AID 504884, 2011; 0.064% of 360,000 active; in the data active = activity above about 50%, passing the limit was not always enough
* = called active by the depositor; ! = a repeat was not active.

How did CN(C)c1nc(SCc2ccc(Cl)cc2)nc2c1CCCC2 do in these assays?
PrPC surface inh: -4; PfHsp40 yeast: 220*; PrP UTR inh: -9; PriA SSB inh: -51; BJeLR viability: -3; Y pestis TopoI: 10

What do the screens show for `COc1ccc([N+](=O)[O-])cc1NS(=O)(=O)c1ccc(C)cc1`?
PrPC surface inh: -10; PfHsp40 yeast: 0; PrP UTR inh: -19; PriA SSB inh: 3; BJeLR viability: 4; Y pestis TopoI: 3

Results for N#CC1=C(N)SC(N)=C(C#N)C1c1c(Cl)cccc1Cl ?
PrPC surface inh: 41*; PfHsp40 yeast: -2; PrP UTR inh: -10; PriA SSB inh: -17; BJeLR viability: -1; Y pestis TopoI: -5

Results for Cc1ccc(C(=O)CNc2cccc(Cl)c2)cc1 ?
PrPC surface inh: -2; PfHsp40 yeast: -1; PrP UTR inh: -22; PriA SSB inh: -11; BJeLR viability: 5; Y pestis TopoI: 65*

How did O=c1cnn([C@@H]2O[C@H](CO)[C@@H](O)[C@H]2O)c(=O)[nH]1 do in these assays?
PfHsp40 yeast: 61*; PrP UTR inh: 34; PriA SSB inh: -10; BJeLR viability: 23; Y pestis TopoI: -1

Results for O=c1ccc(C(F)(F)F)cn1Cc1cc(=O)n2ccsc2n1 ?
PrPC surface inh: 7; PfHsp40 yeast: 1; PrP UTR inh: -23; PriA SSB inh: -3; BJeLR viability: 1; Y pestis TopoI: 0

How did CCCn1c(=O)c(C(=O)NCC2CCCO2)c(O)c2ccccc21 (stereo not drawn) do in these assays?
PrPC surface inh: 10; PfHsp40 yeast: 0; PrP UTR inh: -16; PriA SSB inh: -25; BJeLR viability: 5; Y pestis TopoI: 16

What do the screens show for `Cc1ccc(CNC(=O)Cn2nc3ccc(SC4CCCCC4)nn3c2=O)cc1`?
PriA SSB inh: -5

Results for Cc1c(C(=O)N2CCN(c3nc(-c4ccsc4)cs3)CC2)cnn1-c1ccccc1 ?
PriA SSB inh: -4

Results for Cc1ccc(O)c(C=Nc2cc(C)ccc2O)c1 ?
PfHsp40 yeast: -1; PrP UTR inh: -22; PriA SSB inh: -13; BJeLR viability: -15; Y pestis TopoI: -3

What do the screens show for `CCOC(=O)c1nc(Nc2ccc(Nc3ccccc3)cc2)c2ccccc2n1`?
PrPC surface inh: -10; PfHsp40 yeast: 6; PrP UTR inh: -5; PriA SSB inh: 47*; BJeLR viability: 6; Y pestis TopoI: -13

What do the screens show for `CCOC(=O)N1CCN(C(CC(=O)OC)C(=O)OC)CC1` (stereo not drawn)?
PriA SSB inh: 76*

What do the screens show for `CCOC(=O)N1CCN(C(=O)c2ccc3c(=O)n(Cc4ccccc4OC)c(=S)[nH]c3c2)CC1`?
PrPC surface inh: -5; PfHsp40 yeast: 29*; PrP UTR inh: -3; PriA SSB inh: 7; BJeLR viability: -14; Y pestis TopoI: 2

Results for Cc1cc(OC(=O)CC(c2ccccc2)c2ccccc2)c([N+](=O)[O-])c(=O)[nH]1 ?
PriA SSB inh: -12

Results for COc1ccc(/C=C2/Sc3ccc(C(=O)N4CCc5ccccc5C4)cc3NC2=O)cc1 ?
PrPC surface inh: 4; PfHsp40 yeast: 48*; PrP UTR inh: -19; PriA SSB inh: 3; BJeLR viability: -6; Y pestis TopoI: 39

How did COc1ccc(CCNC(=O)Cn2cnc3c(-c4ccc(F)cc4)csc3c2=O)cc1OC do in these assays?
PriA SSB inh: -17

What do the screens show for `CCCNC(=O)C(=O)NCCc1ccc2c(c1)CCCN2CCC`?
PriA SSB inh: 3

How did O=C(Cc1cccnc1)N1CC(Oc2nccs2)C1 do in these assays?
PriA SSB inh: -3

How did C/C(=N/NC(=S)NCc1ccco1)c1ccco1 do in these assays?
PriA SSB inh: 43*

How did COc1ccc(NCc2nc3ccccc3n2CCOc2ccc(C)cc2)cc1 do in these assays?
PrPC surface inh: 13; PfHsp40 yeast: 75*; PrP UTR inh: -53; PriA SSB inh: 6; BJeLR viability: -7; Y pestis TopoI: 18

Results for O=C(COc1ccc2ccccc2c1)Nc1ccncc1 ?
PrPC surface inh: 10; PfHsp40 yeast: 0; PrP UTR inh: -26; PriA SSB inh: -9; BJeLR viability: 13; Y pestis TopoI: -1

What do the screens show for `CSc1nc2ccc3nc(N)sc3c2s1`?
PriA SSB inh: -4

What do the screens show for `Cc1cc(NC(=O)CN2CCN(Cc3nc4ccccc4[nH]3)CC2)no1`?
PriA SSB inh: -3

What do the screens show for `CCCCc1c(-c2ccc(F)cc2F)ncn1CCc1ccccc1OC`?
PrPC surface inh: 3

How did O=c1c2ccccc2c2ccccc2c(=O)n1-c1cc([N+](=O)[O-])ccc1Cl do in these assays?
PriA SSB inh: 9

How did COc1ccnc(CSC(N)=Nc2ccc(F)cc2)c1 do in these assays?
PrPC surface inh: -8; PfHsp40 yeast: -1; PrP UTR inh: -15; PriA SSB inh: 46*; BJeLR viability: 3; Y pestis TopoI: -1

What do the screens show for `O=C(Oc1c(CN2CCOCC2)cc(Cl)c2cccnc12)c1cccs1`?
PrPC surface inh: 3; PfHsp40 yeast: 0; PrP UTR inh: 14; PriA SSB inh: 91*!; BJeLR viability: 15; Y pestis TopoI: 8

Results for CCCC(C)Sc1nc2c([nH]1)c(=S)n(C)c(=O)n2C (stereo not drawn) ?
PrPC surface inh: 15; PfHsp40 yeast: 38*; PrP UTR inh: -5; PriA SSB inh: -3; Y pestis TopoI: 13

What do the screens show for `CCc1nnc(NC(=O)c2ccc(Cl)nc2)s1`?
PrPC surface inh: 0; PfHsp40 yeast: 1; PrP UTR inh: -10; PriA SSB inh: -13; BJeLR viability: -6; Y pestis TopoI: 7

Results for CC1CCC2[C@@H](C)C(=O)OC3O[C@]4(C)CCC1C32OO4 (stereo partly drawn) ?
PrPC surface inh: 5; PfHsp40 yeast: 110*; PrP UTR inh: -6; PriA SSB inh: -7; BJeLR viability: -4; Y pestis TopoI: 3

What do the screens show for `CCOc1ccc(C(C)NC(=S)NCc2ccc(F)cc2)cc1` (stereo not drawn)?
PrPC surface inh: 2; PfHsp40 yeast: 5; PrP UTR inh: -16; PriA SSB inh: -13; BJeLR viability: -9; Y pestis TopoI: 8

Source: PubChem
